In PubChem BioAssay (NCI):
The panel holds about 79,000 compounds, 15% with a hit somewhere; the sample as a whole holds those more often. No stated cut-off is given here; in the data, active means growth inhibition above about 70%; inactive means the rest.

Key:
[1] = NCI Yeast Anticancer Drug Screen. Data for the rad50 strain (AID 155);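 further: 0% = growth of vehicle-only cultures of the same strain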; settings: S. cerevisiae rad50 strain growth inhibition; at 50.0 µM; hits give high values
Procedure, shortened: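 Inhibition values express reduced yeast growth in compound-treated cultures relative to vehicle-treated controls.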

[2] = NCI Yeast Anticancer Drug Screen. Data for the mec2-1 strain (AID 157); settings: S. cerevisiae mec2-1 strain, at 50.0 µM, hits give high values
Procedure, shortened: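 Vehicle-treated cultures served as reference for growth inhibition of compound-exposed mec2-1 yeast.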

[3] = NCI Yeast Anticancer Drug Screen. Data for the sgs1 mgt1 strain (AID 161);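 further: 0% = growth of cultures given vehicle only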; settings: S. cerevisiae sgs1 mgt1 strain, at 50.0 µM, hits give high values
Procedure, shortened: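 Mutant yeast exposed to compound; growth scored against vehicle-only wells.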

[4] = NCI Yeast Anticancer Drug Screen. Data for the cln2 rad14 strain (AID 165);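 further: 0% = growth equal to vehicle treated cultures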; settings: S. cerevisiae cln2 rad14 strain, at 50.0 µM, hits give high values
Procedure, shortened: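 Each compound was tested on cln2 rad14 yeast. Inhibition of growth was calculated against vehicle-exposed controls.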

[5] = NCI Yeast Anticancer Drug Screen. Data for the bub3 strain (AID 167); settings: S. cerevisiae bub3 mutant strain, at 50.0 µM, hits give high values
Procedure, shortened: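 Steps: expose the mutant yeast strain to compound; grow alongside vehicle-treated cultures; measure growth; express inhibition against the vehicle cultures.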

[6] = NCI Yeast Anticancer Drug Screen. Data for the mlh1 rad18 strain (AID 175); settings: S. cerevisiae mlh1 rad18 strain growth inhibition; at 50.0 µM; hits give high values
Procedure, shortened: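 Vehicle-treated cultures served as the reference for growth inhibition in a yeast strain carrying DNA damage repair alterations exposed to each compound.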

Measured: growth inhibition

COC(=O)CCCCC1=CCC2C(=O)C=C(O)C2C1 (stereo not given)
inactive: [1] -13.3% | [2] 13.1% | [3] -11.2% | [4] -2.5% | [5] -6.6% | [6] -18.8%

O=C1C=CC2=C3c4cc(O)c(O)cc4CC3(O)COC2=C1O (stereo not given)
inactive: [1] -40.6% | [2] -45.4% | [3] -9.1% | [4] -6.7% | [5] -5.7% | [6] -32%

Cc1nc2c(ccc3ccccc32)s1
inactive: [1] 10.4% | [2] -5.35% | [3] 22.7% | [4] 6.45% | [5] 3.5% | [6] 15.4%

COC(=O)c1ccc(C(C)C)cc1
inactive: [1] 2.95% | [2] 11.8% | [3] -1.35% | [4] 16.1% | [5] 0.3% | [6] 4.05%

Cc1ccc(C(=O)NC2c3ccccc3Oc3ccccc32)cc1
inactive: [1] -0.25% | [2] -7.7% | [3] 4.65% | [4] -12% | [5] 6.85% | [6] -5%

Cc1ccc(S(=O)(=O)O)c(C)c1
inactive: [1] 19.3% | [2] -4.35% | [3] 14.4% | [4] 19.9% | [5] -0.9% | [6] 23.8%

C=CCNc1nnc(C)s1
inactive: [1] 14.9% | [2] 19.7% | [3] -21.6% | [4] -16.2% | [5] -15% | [6] -5.35%

C[N+](C)(C)C(=O)c1ccccc1
inactive: [1] 21.6% | [2] 21.4% | [3] 22.1% | [4] 11.1% | [5] -1.15% | [6] 46.6%

C=CC[N+](C)(C)C
inactive: [1] 6.75% | [2] -27.9% | [3] 5.75% | [4] 7.7% | [5] 14.2% | [6] 7.4%

OCCN(CCO)C(=S)S
inactive: [1] 2.15% | [2] -5.75% | [3] 1.1% | [4] -1.8% | [5] 4.95% | [6] -0.85%

Nc1ncnc2[nH]ncc12
inactive: [1] -0.9% | [2] 25.5% | [3] 37% | [4] -2.6% | [5] 4.7% | [6] 14.1%

CCOC(=O)C(CCC(C)C)C(=O)OCC
inactive: [1] -7.55% | [2] 7.85% | [3] -9.65% | [4] -53.4% | [5] 4.6% | [6] 2.6%

Cc1cc(C)c(CC(=O)O)c(C)c1
inactive: [1] 30.5% | [2] 6.3% | [3] 16.9% | [4] 12.3% | [5] 4.3% | [6] 10.4%

Nc1nc(N)c2cc(S(=O)(=O)c3cccc(C(F)(F)F)c3)ccc2n1
inactive: [1] 34% | [2] 24.9% | [3] 7.4% | [4] 11.2% | [5] -15.4% | [6] -59.4%

CCC(=O)Oc1ccc(OC)cc1
inactive: [1] 23.1% | [2] -13.4% | [3] 2.9% | [4] 29.4% | [5] 3.9% | [6] 23.6%

O/N=C/c1ccc(O)cc1O
inactive: [1] -11.9% | [2] -5.45% | [3] -32.1% | [4] -29.9% | [5] 17.9% | [6] -33.4%

O=C(O)CCCCNC(=O)c1ccccc1
inactive: [1] 19.6% | [2] -14.4% | [3] 3.25% | [4] 12.3% | [5] -4.8% | [6] 9.4%

COC(=O)c1ccccc1Br
inactive: [1] -1.7% | [2] 7.8% | [3] 3.4% | [4] -22.1% | [5] -3.75% | [6] 6.45%

COCCOC(=O)c1ccc(C(C)C)cc1
inactive: [1] 8.8% | [2] 0.35% | [3] 0.2% | [4] -9.35% | [5] 2.75% | [6] -0.45%

CC(=Nc1ccccc1)C1=C(O)C(Cc2cccc(F)c2)NC1=O (stereo not given)
inactive: [1] 5.3% | [2] 4.35% | [3] 13.6% | [4] 2.3% | [5] -2.5% | [6] -22%

Cc1nc2ccccc2c2nnc(SCC(=O)N(Cc3ccccc3)c3ccccc3)n12
inactive: [1] 6.9% | [2] 6.6% | [3] -28.1% | [4] 8.25% | [5] -3.9% | [6] 2.25%

CC(C)=CC(=O)OC(=O)C=C(C)C
inactive: [1] -25.3% | [2] -48.4% | [3] -21.2% | [4] 1.8% | [5] -36.6% | [6] -8.65%

Cc1cccc([N+](=O)[O-])c1Cl
inactive: [1] -39.2% | [2] -72.5% | [3] -36.5% | [4] 10.6% | [5] -30.8% | [6] -17.6%

CN(C)c1ccc(S(=O)(=O)O)cc1
inactive: [1] 1.3% | [2] -3.65% | [3] 6.65% | [4] 10% | [5] 2.55% | [6] 21.9%

O=C(CS)Nc1ccc2ccccc2c1
inactive: [1] 3.5% | [2] -0.85% | [3] 22% | [4] -36.9% | [5] -7.85% | [6] -1.15%

CCCCCCCO
inactive: [1] -11% | [2] -17.9% | [3] -28.8% | [4] 2.25% | [5] -14.7% | [6] -11.9%

CCCCC(O)c1ccccc1 (stereo not given)
inactive: [1] -16.6% | [2] -4.15% | [3] -24.7% | [4] -21.8% | [5] -12.9% | [6] 6.8%

OC1CCCc2ccccc21 (stereo not given)
inactive: [1] 17.6% | [2] 17.4% | [3] 13.6% | [4] -17.9% | [5] 0.85% | [6] 20.2%

CCN1C(=O)/C(=C/C=C/N(C)c2ccccc2)SC1=S
inactive: [1] 0.9% | [2] -13.3% | [3] 3.25% | [4] 9.05% | [5] 20.9% | [6] 7.85%

COc1cc(/C=C/C(=O)c2ccccc2)cc(OC)c1OC
inactive: [1] -4.7% | [2] -5.8% | [3] -3% | [4] 34.5% | [5] -18.1% | [6] -2.3%
